{"source": "PubChem BioAssay (NCI)", "key": {"[1]": {"assay": "NCI Yeast Anticancer Drug Screen. Data for the rad50 strain (AID 155);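 also: 0% = growth of vehicle-only cultures of the same strain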", "conditions": "S. cerevisiae rad50 strain growth inhibition; at 50.0 µM; active compounds read high", "method_in_brief": "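Inhibition values express reduced yeast growth in compound-treated cultures relative to vehicle-treated controls.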"}, "[2]": {"assay": "NCI Yeast Anticancer Drug Screen. Data for the mec2-1 strain (AID 157)", "conditions": "S. cerevisiae mec2-1 strain, at 50.0 µM, active compounds read high", "method_in_brief": "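Using mec2-1 yeast: add compound, measure growth, express inhibition versus vehicle-treated cultures.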"}, "[3]": {"assay": "NCI Yeast Anticancer Drug Screen. Data for the sgs1 mgt1 strain (AID 161);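 also: 0% = growth of cultures given vehicle only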", "conditions": "S. cerevisiae sgs1 mgt1 strain, at 50.0 µM, active compounds read high", "method_in_brief": "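Growth of a repair-deficient yeast mutant was monitored after compound treatment and expressed as inhibition relative to vehicle-treated cultures.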"}, "[4]": {"assay": "NCI Yeast Anticancer Drug Screen. Data for the cln2 rad14 strain (AID 165);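 also: 0% = growth equal to vehicle treated cultures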", "conditions": "S. cerevisiae cln2 rad14 strain, at 50.0 µM, active compounds read high", "method_in_brief": "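Yeast strain cln2 rad14, bearing defects in cell cycle control and DNA repair, serves as the test system; values reflect growth inhibition compared with vehicle.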"}, "[5]": {"assay": "NCI Yeast Anticancer Drug Screen. Data for the bub3 strain (AID 167)", "conditions": "S. cerevisiae bub3 mutant strain, at 50.0 µM, active compounds read high", "method_in_brief": "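Steps: expose the mutant yeast strain to compound; grow alongside vehicle-treated cultures; measure growth; express inhibition against the vehicle cultures.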"}, "[6]": {"assay": "NCI Yeast Anticancer Drug Screen. Data for the mlh1 rad18 strain (AID 175)", "conditions": "S. cerevisiae mlh1 rad18 strain growth inhibition; at 50.0 µM; active compounds read high", "method_in_brief": "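Steps: expose repair-defective yeast to compound; measure growth; express inhibition against vehicle-treated controls.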"}}, "note": "Compounds without any hit were thinned out: in the full panel of roughly 79,000, 15% have a hit. A number with no mark means an inactive call. The source made the active and inactive calls. Rule as the data show it: active = growth inhibition above about 70%; inactive = the rest.", "data": [{"compound": "CCC(c1ccc(N(C)C)cc1)C1NC(=S)NC1=O", "note": "(configuration not stated)", "values": [{"measurement": "growth inhibition", "setting": "[1]", "value": -4.2, "unit": "%"}, {"measurement": "growth inhibition", "setting": "[2]", "value": -27.8, "unit": "%"}, {"measurement": "growth inhibition", "setting": "[3]", "value": -17.6, "unit": "%"}, {"measurement": "growth inhibition", "setting": "[4]", "value": 0.85, "unit": "%"}, {"measurement": "growth inhibition", "setting": "[5]", "value": 11.8, "unit": "%"}, {"measurement": "growth inhibition", "setting": "[6]", "value": -9.55, "unit": "%"}]}, {"compound": "CC1OC23CCCCC2C(C#N)(C#N)C1(C#N)C(=N)O3", "note": "(configuration not stated)", "values": [{"measurement": "growth inhibition", "setting": "[1]", "value": 3.65, "unit": "%"}, {"measurement": "growth inhibition", "setting": "[2]", "value": 9.5, "unit": "%"}, {"measurement": "growth inhibition", "setting": "[3]", "value": -36, "unit": "%"}, {"measurement": "growth inhibition", "setting": "[4]", "value": -22.9, "unit": "%"}, {"measurement": "growth inhibition", "setting": "[5]", "value": -35, "unit": "%"}, {"measurement": "growth inhibition", "setting": "[6]", "value": 2.95, "unit": "%"}]}, {"compound": "Cc1ccc(NC(=O)/C(Cc2cc(=O)oc3cc(O)ccc23)=N\\NC(C)(C)C)cc1C", "values": [{"measurement": "growth inhibition", "setting": "[1]", "value": -3.95, "unit": "%"}, {"measurement": "growth inhibition", "setting": "[2]", "value": -10.3, "unit": "%"}, {"measurement": "growth inhibition", "setting": "[3]", "value": -21.9, "unit": "%"}, {"measurement": "growth inhibition", "setting": "[4]", "value": -33.9, "unit": "%"}, {"measurement": "growth inhibition", "setting": "[5]", "value": -17.9, "unit": "%"}, {"measurement": "growth inhibition", "setting": "[6]", "value": -3.5, "unit": "%"}]}, {"compound": "CO/C(N)=C(\\C#N)N=Cc1ccc2ccccc2c1", "values": [{"measurement": "growth inhibition", "setting": "[1]", "value": 30.9, "unit": "%"}, {"measurement": "growth inhibition", "setting": "[2]", "value": 14.3, "unit": "%"}, {"measurement": "growth inhibition", "setting": "[3]", "value": 13.6, "unit": "%"}, {"measurement": "growth inhibition", "setting": "[4]", "value": 19.1, "unit": "%"}, {"measurement": "growth inhibition", "setting": "[5]", "value": 16.7, "unit": "%"}, {"measurement": "growth inhibition", "setting": "[6]", "value": 40.5, "unit": "%"}]}, {"compound": "NC1N=C(c2ccc(Cl)cc2)C2=C(N1)c1ccccc1CC2", "note": "(configuration not stated)", "values": [{"measurement": "growth inhibition", "setting": "[1]", "value": -7.1, "unit": "%"}, {"measurement": "growth inhibition", "setting": "[2]", "value": 0.9, "unit": "%"}, {"measurement": "growth inhibition", "setting": "[3]", "value": -0.75, "unit": "%"}, {"measurement": "growth inhibition", "setting": "[4]", "value": 8.05, "unit": "%"}, {"measurement": "growth inhibition", "setting": "[5]", "value": 18.9, "unit": "%"}, {"measurement": "growth inhibition", "setting": "[6]", "value": -50.7, "unit": "%"}]}, {"compound": "C=C1C(=O)O[C@H]2C[C@@]3(C)[C@H](O)CCC(=C)[C@@H]3[C@@H](OC(C)=O)[C@H]12", "values": [{"measurement": "growth inhibition", "setting": "[1]", "value": 2.95, "unit": "%"}, {"measurement": "growth inhibition", "setting": "[2]", "value": 25.4, "unit": "%"}, {"measurement": "growth inhibition", "setting": "[3]", "value": 0.05, "unit": "%"}, {"measurement": "growth inhibition", "setting": "[4]", "value": -6.7, "unit": "%"}, {"measurement": "growth inhibition", "setting": "[5]", "value": -26.8, "unit": "%"}, {"measurement": "growth inhibition", "setting": "[6]", "value": -29.4, "unit": "%"}]}, {"compound": "CCCCCCCCCC(=O)CC(=O)c1c(O)cc(O)cc1O", "values": [{"measurement": "growth inhibition", "setting": "[1]", "value": "87.8% (active)"}, {"measurement": "growth inhibition", "setting": "[2]", "value": "91.3% (active)"}, {"measurement": "growth inhibition", "setting": "[3]", "value": 12.2, "unit": "%"}, {"measurement": "growth inhibition", "setting": "[4]", "value": 22.4, "unit": "%"}, {"measurement": "growth inhibition", "setting": "[5]", "value": 31.8, "unit": "%"}, {"measurement": "growth inhibition", "setting": "[6]", "value": "91.7% (active)"}]}]}
